Source: PubChem BioAssay
Active and inactive are the calls of the source. Unless noted, the rule behind the calls is not given here.

Tests used:
[1] = HepG2 liver cancer cell viability effects, profiling panel, resazurin fluorescence, 24 h, PK04 Diversity Set (AID 1172); details: higher = more signal
[2] = basal S. cerevisiae growth modulation, no modifier, primary screen, OD600, strain BY4716, 24 h, basal condition (AID 1173); details: OD600, 24 h, higher = more signal, called active from +8 up or from −8 down
[3] = MM1S myeloma cell viability, profiling panel, resazurin fluorescence, basal, 24 h, PK04 Diversity Set (AID 1174); details: higher = more signal, called active from +8 up or from −8 down;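 note: MM1S multiple myeloma cell line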
[4] = molecular target: Dihydroorotate dehydrogenase (quinone), mitochondrial (Plasmodium falciparum (isolate 3D7)) (UniProt Q08210); assay: PfDHODH enzyme inhibitors, primary screen, biochemical, C-terminal His tag, absorbance 600 nm (AID 1175); details: DCIP absorbance 600 nm, higher = more signal, called active from +8 up or from −8 down;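 note: recombinant parasite enzyme with a five histidine tag at its C terminus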
Chain of Dihydroorotate dehydrogenase (quinone), mitochondrial (Plasmodium falciparum (isolate 3D7)) (Q08210 whole entry, looked up): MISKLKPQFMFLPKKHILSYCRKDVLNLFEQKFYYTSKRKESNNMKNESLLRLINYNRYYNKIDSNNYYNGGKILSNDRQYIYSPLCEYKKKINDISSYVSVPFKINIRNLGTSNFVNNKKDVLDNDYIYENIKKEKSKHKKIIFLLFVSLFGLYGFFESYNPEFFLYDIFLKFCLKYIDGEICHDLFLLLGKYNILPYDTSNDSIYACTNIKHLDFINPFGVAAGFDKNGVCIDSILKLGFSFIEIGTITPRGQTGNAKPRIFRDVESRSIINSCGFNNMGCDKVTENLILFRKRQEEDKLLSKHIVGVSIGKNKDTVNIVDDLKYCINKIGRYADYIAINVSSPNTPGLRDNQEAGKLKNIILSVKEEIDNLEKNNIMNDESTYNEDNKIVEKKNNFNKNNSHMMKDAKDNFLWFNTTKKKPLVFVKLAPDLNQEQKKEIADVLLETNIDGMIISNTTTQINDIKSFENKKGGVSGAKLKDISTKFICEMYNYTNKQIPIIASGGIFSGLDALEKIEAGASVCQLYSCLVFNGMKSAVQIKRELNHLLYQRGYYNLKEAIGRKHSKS

[5] = P. aeruginosa biofilm formation inhibitors, primary screen, strain PAO1, LB-PBS medium, absorbance 600 nm (AID 1176); details: P. aeruginosa PAO1 growth/biofilm, A600, 12 h; higher = more signal
[6] = S. cerevisiae RM11-1a growth modifiers, primary screen, strain RM11-1a, OD600, basal, 24 h (AID 1177); details: OD600, 24 h, higher = more signal, called active from +8 up or from −8 down;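 note: cultures grown under basal conditions with no added stressor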
[7] = E. coli acrAB mutant growth effects, primary screen, E. coli filamentation inducers, strain DRC39, OD650, 24 h (AID 1178); details: higher = more signal, called active from +8 up or from −8 down;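 note: growth measured as culture turbidity by optical density at 650 nm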
[8] = E. coli acrAB mutant growth effects, primary screen, E. coli filamentation inducers, strain DRC39, OD650, 48 h (AID 1179);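 note: screen aims at cell division blockers that make cells filament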; details: E. coli DRC39 delta-acrAB growth, higher = more signal, called active from +8 up or from −8 down
[9] = RPMI8226 myeloma cell viability, profiling panel, resazurin fluorescence, basal, 24 h, PK04 Diversity Set (AID 1180); details: higher = more signal;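 note: RPMI8826 multiple myeloma cell line at 5000 cells per well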
[10] = molecular target: E3 ubiquitin-protein ligase XIAP (Homo sapiens) (UniProt P98170); assay: XIAP binders, primary screen, biophysical, small-molecule microarray, fluorescence 635 nm (AID 1181); details: small-molecule microarray binding, higher = more signal;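 note: score merges 667 nm emission and signal to noise over triplicate slides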
Chain of E3 ubiquitin-protein ligase XIAP (Homo sapiens) (P98170 whole entry, looked up): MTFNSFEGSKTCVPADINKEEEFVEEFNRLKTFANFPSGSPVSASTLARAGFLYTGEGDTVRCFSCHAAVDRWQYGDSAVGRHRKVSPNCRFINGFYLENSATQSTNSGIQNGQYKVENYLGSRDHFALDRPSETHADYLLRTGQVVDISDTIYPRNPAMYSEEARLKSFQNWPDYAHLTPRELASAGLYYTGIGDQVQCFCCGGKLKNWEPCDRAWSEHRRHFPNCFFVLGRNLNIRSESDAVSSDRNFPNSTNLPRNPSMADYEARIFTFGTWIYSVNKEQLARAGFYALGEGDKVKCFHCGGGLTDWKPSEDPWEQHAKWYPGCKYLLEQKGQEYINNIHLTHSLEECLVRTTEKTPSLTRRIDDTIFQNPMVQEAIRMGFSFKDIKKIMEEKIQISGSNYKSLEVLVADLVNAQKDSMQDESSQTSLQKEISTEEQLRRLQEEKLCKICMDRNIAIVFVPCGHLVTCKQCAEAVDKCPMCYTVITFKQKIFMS

[11] = tested on: XIP peptide (Xip251-270) binding; assay: small-molecule binders of XIP peptide, primary screen, biochemical, small-molecule microarray, fluorescence 635/667 nm, 0.1 µg/mL protein (AID 1182); details: fluorescent protein binding, 635 nm, higher = more signal, called active from +8 up or from −8 down
XIP peptide (Xip251-270) = assay: small-molecule binders of XIP peptide, primary screen, biochemical, small-molecule microarray, fluorescence 635/667 nm, 0.5 µg/mL protein (AID 1183); details: small-molecule microarray binding, fluorescence 635 nm; higher = more signal
[12] = Plasmodium falciparum growth inhibition, primary screen, strain 3D7, DAPI fluorescence, 100 nL (AID 1184);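 note: parasites grown inside human red blood cells in medium with human serum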; details: P. falciparum 3D7 growth, 3 d, higher = more signal
[13] = molecular target: Homeobox protein Hox-A13 (Mus musculus) (UniProt Q62424); assay: inhibitors of HoxA13-DNA binding, primary screen, biochemical, fluorescence polarization, labeled oligonucleotide (AID 1185); details: 15 min, higher = more signal, called active from +8 up or from −8 down
Chain of Homeobox protein Hox-A13 (Mus musculus) (Q62424 whole entry, looked up): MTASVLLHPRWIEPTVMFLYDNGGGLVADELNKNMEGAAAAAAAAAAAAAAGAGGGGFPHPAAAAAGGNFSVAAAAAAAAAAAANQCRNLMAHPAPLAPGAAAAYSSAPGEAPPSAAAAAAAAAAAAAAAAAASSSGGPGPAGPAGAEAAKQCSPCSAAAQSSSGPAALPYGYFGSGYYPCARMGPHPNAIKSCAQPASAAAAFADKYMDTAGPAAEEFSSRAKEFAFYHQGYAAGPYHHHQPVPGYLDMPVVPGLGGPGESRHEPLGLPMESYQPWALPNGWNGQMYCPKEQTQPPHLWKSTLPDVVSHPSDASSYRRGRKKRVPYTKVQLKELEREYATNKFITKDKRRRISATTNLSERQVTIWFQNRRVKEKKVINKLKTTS

[14] = inhibitors of hydroxyurea-induced Chk1 phosphorylation, primary screen, imaging, HeLa, phospho-Chk1 antibody, percent positive cells (AID 1186); details: hydroxyurea-induced phospho-Chk1 immunofluorescence imaging, higher = more signal
[15] = inhibitors of hydroxyurea-induced Chk1 phosphorylation, primary screen, imaging, HeLa, phospho-Chk1 nuclear intensity (AID 1187); details: hydroxyurea-induced phospho-Chk1 immunofluorescence imaging, higher = more signal

| SMILES | z-score [1] | z-score [2] | z-score [3] | composite z-score [4] | z-score [5] | z-score [6] | z-score [7] | z-score [8] | z-score [9] | composite z-score [10] | composite z-score [11] | composite z-score (XIP peptide (Xip251-270)) | z-score [12] | z-score [13] | z-score [14] | z-score [15] |
| --- | --- | --- | --- | --- | --- | --- | --- | --- | --- | --- | --- | --- | --- | --- | --- | --- |
| O=C1N(CCS(=O)(=O)c2ccccc2)Cc2ccccc2[C@H]2OC(c3ccc(OCCCO)cc3)=N[C@@]12CCS(=O)(=O)c1ccccc1 | 0.759 | 1.83 (inactive) | 0.935 (inactive) | -0.796 (inactive) | 0.0533 (inactive) | 3.07 (inactive) | 1.69 (inactive) | 1.09 (inactive) | -0.124 | -0.15 | 2.05 (inactive) | 0.81 | -2.09 | -0.483 (inactive) | -0.44 (inactive) | -0.346 (inactive) |
| CC=CC(O)C1C=CC2C(=O)N(c3ccccc3)C(=O)C2N1Nc1ccc(C(C)C)cc1 (centres undefined) | -1.76 | 0.474 (inactive) | -0.785 (inactive) | 0.784 (inactive) | 0.518 (inactive) | 1.11 (inactive) | -0.457 (inactive) | -1.02 (inactive) | -0.863 | 0.384 | 0.213 (inactive) | 0.766 | -0.747 | -2.24 (inactive) | 0.55 (inactive) | 0.538 (inactive) |
| CCOC(=O)C[C@H]1[C@H](OC(=O)c2ccc(-c3ccccc3)cc2)[C@@H](NC(=O)c2ccc(-c3ccccc3)cc2)c2cc(OCCCO)ccc2N1C(=O)Cc1ccc(OC)cc1 | -0.0995 | 0.353 (inactive) | -0.26 (inactive) | -0.432 (inactive) | 0.432 (inactive) | 0.0873 (inactive) | 0.39 (inactive) | 0.372 (inactive) | -0.361 | -0.123 | -0.548 (inactive) | -0.057 | 0.555 | -1.54 (inactive) | -0.0323 (inactive) | 0.107 (inactive) |
| CC(C)C[C@@H]1NC(=O)[C@@H]2C[C@H](C(=O)NCCCCCC[N+](C)(C)C)[C@H](c3ccc(O)cc3)N2C1=O | -0.219 | 0.54 (inactive) | 0.181 (inactive) | 0.191 (inactive) | -0.282 (inactive) | 1.11 (inactive) | 0.487 (inactive) | 0.62 (inactive) | 0.0176 | -0.0056 | 1.5 (inactive) | 0.535 | 0.727 | -2.3 (inactive) | -0.525 (inactive) | -0.124 (inactive) |
| Cc1cc(C)c(C(O)C2C=CC3C(=O)N(c4ccccc4)C(=O)C3N2Nc2ccc(C#N)cc2)c(C)c1 (centres undefined) | -0.833 | 0.011 (inactive) | 0.0952 (inactive) | 0.623 (inactive) | 1.26 (inactive) | 0.384 (inactive) | -0.232 (inactive) | -0.185 (inactive) | -0.451 | -0.253 | 1.69 (inactive) | 0.432 | -0.558 | 0.783 (inactive) | 0.0661 (inactive) | 0.0947 (inactive) |
| O=C1O[C@H](c2ccccc2)[C@H](c2ccccc2)N2[C@H]1[C@@H](C(=O)O)[C@]1(C(=O)Nc3ccc(C#CC4(O)CCCCCC4)cc31)[C@H]2c1ccc(OCCO)cc1 | 0.246 | -0.495 (inactive) | -0.249 (inactive) | -4.61 (inactive) | 1.07 (inactive) | 2.12 (inactive) | -0.184 (inactive) | -0.151 (inactive) | -0.317 | -0.0181 | 1.31 (inactive) | 0.599 | 0.362 | -6.3 (inactive) | -0.125 (inactive) | -0.198 (inactive) |
| CCCCC(CC)C(O)C1C=CC2C(=O)N(c3ccccc3)C(=O)C2N1Nc1ccccc1 (centres undefined) | -1.3 | -1.14 (inactive) | -1.51 (inactive) | -0.524 (inactive) | 0.462 (inactive) | -0.347 (inactive) | -0.556 (inactive) | -0.945 (inactive) | -1.42 | 0.387 | -0.147 (inactive) | 0.216 | -0.392 | -1.89 (inactive) | -0.335 (inactive) | -0.23 (inactive) |
| N#Cc1ccc(NN2C(C(O)c3cccs3)C=CC3C(=O)N(c4ccccc4)C(=O)C32)cc1 (centres undefined) | -0.375 | -1.97 (inactive) | 0.0171 (inactive) | -1.41 (inactive) | 1.08 (inactive) | -1.59 (inactive) | 0.766 (inactive) | 1.36 (inactive) | 0.131 | -0.126 | 0.529 (inactive) | 0.477 | 0.407 | -2.34 (inactive) | 0.0213 (inactive) | -0.548 (inactive) |
| O=C1OCCC=C[C@H]2OC34C=CCN(c5ccc6ccccc6c5)C(=O)[C@H]3N(CCCCCO)C(=O)[C@@H]4C12 (some centres undefined) | 1.32 | -0.805 (inactive) | 0.835 (inactive) | -0.556 (inactive) | 0.357 (inactive) | -0.403 (inactive) | 1.61 (inactive) | 1.74 (inactive) | 1.28 | -0.174 | 0.427 (inactive) | 0.385 | 0.405 | -5.5 (inactive) | -0.202 (inactive) | 0.891 (inactive) |
